PubChem BioAssay
The source made the active and inactive calls.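 How the source made its calls, unless noted: active means compounds that lower viability of the colon cancer cells in the luminescence readout, with no numeric limit stated; inactive means the rest.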 Starred links: 1 amine or outer side, 2 acyl side, 3 side chain; linkers in the order of their positions; H or OH if unused. Positions of bridges follow the written chain, without caps; N, C: chain ends. Non-standard residues stand in square brackets, D forms with d. Residues, ends and D or L forms follow the SMILES beside them. Chains are numbered I, II in the order given. Actinocin(9to1) = Cc1c2oc3c(C)ccc(C(=O)[*:1])c3nc-2c(C(=O)[*:2])c(N)c1=O; NMeV = CN[C@H](C(=O)O)C(C)C; Sar = CNCC(=O)O

Assays:
[1] = stimulators of insulin release from INS-1E, primary screen, cell-based, 5 mM glucose, NPC library (AID 1117329;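 active means compound raises insulin release from rat beta cells at 5 mM glucose, no numeric limit stated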); conditions: rat INS-1E insulin secretion, at 10 µM, stronger effect = higher value
[2] = growth inhibition of GSK3B-pretreated HCT116 cells – cell-based, CellTiter-Glo, 0.2 to 20 µM (AID 1117336;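 active means compounds lowering colon cancer cell viability after pretreatment blocking the GSK3B kinase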); conditions: HCT116 viability after GSK3B inhibitor, at 20 µM, stronger effect = higher value
[3] = inhibition of endothelial tube formation, primary screen, imaging, VEGF stimulated, CD31 staining, tube area, NPC library (AID 1117340;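 active means compound that reduces growth-factor-driven endothelial tube area in a mixed cell culture, no cutoff stated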); conditions: VEGF-stimulated ADSC/ECFC co-culture, at 10 µM, stronger effect = higher value
[4] = glucagon-like peptide 1 release enhancers, primary assay, NCI-H716 cell line, NPC library (AID 1117341;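 active means compound raises GLP1 secretion from the human gut endocrine cells, with no numeric limit stated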); conditions: NCI-H716 cells, at 10 µM, stronger effect = higher value
[5] = HCT116 colon cancer cell growth inhibition, primary screen, CellTiter-Glo luminescence, NPC library (AID 1117342;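 active means compounds that lower survival of HCT116 colon cancer cells in the luminescence readout, no numeric limit stated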); conditions: at 20 µM (top of the series)
[6] = CellTiter-Glo luminescent readout of SW480 viability loss, NPC library primary (AID 1117343); conditions: CellTiter-Glo luminescence; at 20 µM (top of the series)
[7] = decreased DLD-1 cellular survival, CellTiter-Glo luminescent readout, NPC compound collection, primary HTS (AID 1117346;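 active means compounds that lower survival of DLD-1 colon cancer cells in the luminescence readout, no cutoff given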); conditions: DLD-1 viability, CellTiter-Glo luminescence; at 20 µM (top of the series)
[8] = molecular target: 6-phosphogluconate dehydrogenase, decarboxylating (Homo sapiens) (UniProt P52209); assay: 6PGD enzyme inhibitors, primary screen, biochemical, human, recombinant enzyme, NADPH absorbance (AID 1159550;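 active means at least 20% inhibition of 6-phosphogluconate dehydrogenase activity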); conditions: recombinant 6PGD, NADPH absorbance 341 nm; at 10 µM; stronger effect = higher value
[9] = differential killing of epithelial or mesenchymal cells, primary screen, imaging, PC-3E GFP, TEM4-18 mCherry, co-culture (AID 1345086;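 active means compounds killing one labelled cell type while sparing the other, by normalised counts and ratio limits, not self-fluorescent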;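 on all read-outs here: cells exposed to compound for 72 h before imaging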;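 on red/green cell ratio (normalised): normalised mesenchymal count divided by normalised epithelial count so high means epithelial killing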); conditions: imaging cell counts, at 1 µM; for red/green cell ratio (normalised): actives lie on both sides, counts scaled to control wells, 1 = unselective
[10] = modulation of C. elegans fzo-1 (AID 1259413; call rule not given here;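 further: fzo-1 mutant C. elegans worms in liquid wells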); conditions: C. elegans fzo-1 modulator screen, mean read-out; stronger effect = higher value
[11] = measured here: epithelial PC-3E GFP cell survival
[12] = measured here: mesenchymal TEM4-18 mCherry cell survival

Chain of 6-phosphogluconate dehydrogenase, decarboxylating (Homo sapiens) (P52209 whole entry, looked up): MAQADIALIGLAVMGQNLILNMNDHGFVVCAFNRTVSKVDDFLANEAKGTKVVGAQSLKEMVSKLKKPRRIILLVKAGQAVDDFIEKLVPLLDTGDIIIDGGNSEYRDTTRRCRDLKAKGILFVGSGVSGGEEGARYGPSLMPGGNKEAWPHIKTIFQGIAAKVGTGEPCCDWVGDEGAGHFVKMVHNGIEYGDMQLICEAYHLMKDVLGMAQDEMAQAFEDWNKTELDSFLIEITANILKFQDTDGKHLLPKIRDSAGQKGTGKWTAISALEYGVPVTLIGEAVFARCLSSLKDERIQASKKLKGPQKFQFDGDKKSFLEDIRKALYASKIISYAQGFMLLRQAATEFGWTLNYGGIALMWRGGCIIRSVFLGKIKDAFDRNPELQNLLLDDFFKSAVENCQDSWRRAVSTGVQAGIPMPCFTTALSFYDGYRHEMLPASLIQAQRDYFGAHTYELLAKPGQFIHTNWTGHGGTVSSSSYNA

NC/C=C/C(=O)O
inactive: insulin secretion stimulation [1] 1.5% | viability decrease [2] -42.3% | tube area decrease [3] -0.5% | GLP1 secretion stimulation [4] -2.6% | inhibition of viability [5] 3.67% | viability decrease (inhibition) [6] 11.1% | viability decrease (inhibition) [7] -6.3% | inhibition [8] 0.304%

CC(=O)OCC1=C(C(=O)O)N2C(=O)[C@@H](NC(=O)Cc3cccs3)[C@H]2SC1
1.23: normalised cell number [9, 12]
1.21: normalised cell number [9, 11]
inactive: insulin secretion stimulation [1] 3.6% | viability decrease [2] 33.1% | tube area decrease [3] -3.9% | GLP1 secretion stimulation [4] 2.4% | inhibition of viability [5] 2.9% | viability decrease (inhibition) [6] -15.1% | viability decrease (inhibition) [7] -1% | inhibition [8] 4.29% | red/green cell ratio (normalised) [9] 1.02

CC(=O)OCC1=C(C(=O)O)N2C(=O)[C@@H](NC(=O)CSc3ccncc3)[C@H]2SC1
1.24: normalised cell number [9, 12]
inactive: insulin secretion stimulation [1] 0.9% | viability decrease [2] 14.8% | tube area decrease [3] -9.7% | GLP1 secretion stimulation [4] -1.1% | inhibition of viability [5] 5.07% | viability decrease (inhibition) [6] 13.8% | viability decrease (inhibition) [7] -15.1% | inhibition [8] 3.03% | red/green cell ratio (normalised) [9] 1.23
1: normalised cell number [9, 11]

CC1(C)O[C@@H]2C[C@H]3[C@@H]4CCC5=CC(=O)CC[C@]5(C)[C@@]4(F)[C@@H](O)C[C@]3(C)[C@]2(C(=O)CCl)O1
inactive: insulin secretion stimulation [1] -0.7% | viability decrease [2] -39% | tube area decrease [3] 10.2% | GLP1 secretion stimulation [4] -1.7% | inhibition of viability [5] -4.27% | viability decrease (inhibition) [6] 9.4% | viability decrease (inhibition) [7] -22.2% | inhibition [8] 12.4%

CCOc1ccc(Cc2nccc3cc(OCC)c(OCC)cc23)cc1OCC
1: normalised cell number [9, 11]
inactive: insulin secretion stimulation [1] 1.2% | viability decrease [2] -83% | tube area decrease [3] 39.2% | GLP1 secretion stimulation [4] 4.1% | inhibition [8] -5.46% | red/green cell ratio (normalised) [9] 0.88
active: inhibition of viability [5] 69.1% | viability decrease (inhibition) [6] 97.9% | viability decrease (inhibition) [7] 62.3%
0.88: normalised cell number [9, 12]

CC(C)(Oc1ccc(CCNC(=O)c2ccc(Cl)cc2)cc1)C(=O)O
inactive: insulin secretion stimulation [1] 0.4% | viability decrease [2] -10.3% | tube area decrease [3] -25.4% | GLP1 secretion stimulation [4] -1.3% | inhibition of viability [5] 4.05% | viability decrease (inhibition) [6] -13.9% | viability decrease (inhibition) [7] -20.8% | inhibition [8] 4.98% | red/green cell ratio (normalised) [9] 1.21
1.03: normalised cell number [9, 11]
1.25: normalised cell number [9, 12]

Cc1c2oc3c(C)ccc(C(=O)N[C@@H]4C(=O)N[C@H](C(C)C)C(=O)N5CCC[C@H]5C(=O)N(C)CC(=O)N(C)[C@@H](C(C)C)C(=O)O[C@@H]4C)c3nc-2c(C(=O)N[C@@H]2C(=O)N[C@H](C(C)C)C(=O)N3CCC[C@H]3C(=O)N(C)CC(=O)N(C)[C@@H](C(C)C)C(=O)O[C@@H]2C)c(N)c1=O (I: T[dV]P[Sar][NMeV] / II: T[dV]P[Sar][NMeV]; ester I:1-I:C, II:1-II:C; linker I:N-II:N via Actinocin(9to1))
inactive: insulin secretion stimulation [1] 1% | GLP1 secretion stimulation [4] 1.9% | inhibition [8] -6.87% | mean signal [10] 256
active: viability decrease [2] -75.8% | tube area decrease [3] 110% | inhibition of viability [5] 37.8% | viability decrease (inhibition) [6] 70.6% | viability decrease (inhibition) [7] 69.3%

O=C1C(O)=C(O)C(=O)C(O)=C1O
inactive: insulin secretion stimulation [1] 1.9% | viability decrease [2] -21% | tube area decrease [3] -10.5% | GLP1 secretion stimulation [4] -1.5% | inhibition of viability [5] -0.4% | viability decrease (inhibition) [6] 27.9% | viability decrease (inhibition) [7] 23.1% | inhibition [8] 10.5% | red/green cell ratio (normalised) [9] 1.1
1.12: normalised cell number [9, 12]
1.02: normalised cell number [9, 11]
